Screening results from PubChem.
Sampled rows, rich in hits. Any-hit rate of the full collection: about 1.2%.
ERG-DNA inh – ERG Ets/DNA interaction inhibition; P11308; fluorescence polarization, His-ERG Ets domain / labelled DNA; Potency, µM (titrated, usually from 76.9 µM), inactives show top-dose FP activity, negative = inhibition, actives largely listed as inhibitors; hit rate 0.028% among 370,000; AID 624246; active = well fitted inhibition curve with a large enough effect in the polarisation, with a control signal flat; inconclusive = small, poorly fitted or top-dose-only effect, or effect the other way, or a change in a side signal; inactive = no such curve, though single readings can be large or run the other way; the % refers to the polarisation;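 also: polarization taken with two DNA probes labelled with fluorescein and Texas red; % of control where 0% means no effect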
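His-tagged ERG Ets domain (1 uM in the protein solution; 300mM KCl, 50mM Tris-HCl, 1mM EDTA, 1mM DTT, pH 7.5) received compound, then a probe mix of 5 nM fluorescein-DNA and 100nM Texas-615-DNA. Fluorescence polarization was read for both dyes.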
B2AR arrestin – beta2AR (human) beta-arrestin recruitment activity; AID 492947; beta-arrestin recruitment to beta2AR, cell-based reporter; hit rate 0.02% among 330,000; P07550; Potency, µM (series often up to 46.1 µM), for the others: at the top dose activation, most hits filed as activators;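 also: 0% = DMSO controls and full agonism = EC100 isoproterenol or metaproterenol; nearly all actives have a fitted effect of over 65% in size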
Target sequence (P07550 whole entry, looked up): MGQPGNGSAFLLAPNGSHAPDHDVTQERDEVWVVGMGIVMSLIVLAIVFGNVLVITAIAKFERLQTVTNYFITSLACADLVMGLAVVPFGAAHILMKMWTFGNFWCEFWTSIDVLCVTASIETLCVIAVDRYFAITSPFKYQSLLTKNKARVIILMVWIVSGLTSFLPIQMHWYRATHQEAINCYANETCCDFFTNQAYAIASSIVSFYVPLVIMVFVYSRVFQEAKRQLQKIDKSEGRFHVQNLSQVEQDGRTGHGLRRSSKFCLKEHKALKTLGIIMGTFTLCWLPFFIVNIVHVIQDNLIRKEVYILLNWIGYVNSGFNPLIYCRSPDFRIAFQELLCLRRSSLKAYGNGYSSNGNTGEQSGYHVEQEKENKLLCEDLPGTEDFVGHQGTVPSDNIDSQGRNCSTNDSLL
Mito fusion act – mitochondrial division inhibition or fusion activation. hit rate 0.23% among 320,000. S. cerevisiae fusion-defective mutant growth rescue, CellTiterGlo 48 h. Potency, µM (doses to about 46.1 µM), for the others: top-dose growth rescue (activation), most hits filed as activators. AID 485298; also: % of control where 0% means no effect; nearly all actives have a fitted effect of over 45% in size
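Growth-rescue viability read-out: after 48 h at the non-permissive 37C in glycerol/ethanol YPEG, yeast mitochondrial fusion mutants are measured by CellTiterGlo luminescence; compounds (23 nl pinned per well) restoring growth score as division inhibitors or fusion activators.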
BRCA1 expr up – increases BRCA1 expression. Potency, µM (doses to about 46.1 µM), for inactives: top-dose activation, actives largely listed as activators. hit rate 1.1% among 380,000. AID 624202. MCF7-BRCA1-FFLuc reporter, luminescence, 48 h; response scale: scaled: vehicle 0%, 10 µM genistein 100%; also: nearly all actives have a fitted effect of over 80% in size
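First, MCF7-BRCA1-FFLuc cells (2000/well) attach for 2 h; next, compounds are pin-added and incubated 48 h at 37 °C; finally, luciferase reagent is added and luminescence read after 15 min.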
* hit, by the source's call; ? = inconclusive; · = no result shown; [ ] = dose if it differs, or a comment. Unless noted, calls follow the shape of the dose curve; as a rule, active = well fitted curve in the direction sought with a large enough effect; inconclusive = small, poorly fitted or top-dose-only effect, or another doubt; inactive = no such curve, though single readings can be large; an effect the other way counts as inactive or inconclusive. Potency is read from the fitted curve at half-maximal effect.

SMILES	ERG-DNA inh	B2AR arrestin	Mito fusion act	BRCA1 expr up
O=C1OCC2=C1C(c1cccc(Cl)c1)CC(=O)N2c1ccc(C(F)(F)F)cc1 (stereo not drawn)	-5%	·	·	0%
CCNC(=S)NNC(=O)c1cc(-c2cccc(OCC)c2)nc2ccccc12	-11%	0%	-1%	?
O=S(=O)(c1ccc2oc(=S)[nH]c2c1)N1CCCCC1	-1%	0%	7%	21%
O=C(/C=C/c1cccs1)NCc1ccccc1	2%	0%	10%	14µM*
CCCC(O)c1nc2ccccc2n1Cc1ccccc1OC (stereo not drawn)	-1%	·	·	4%
COc1ccc2oc(C(=O)C3CC3)c(N)c2c1	-1%	0%	-3%	6.3µM*
CCn1cc(S(=O)(=O)c2ccc(Cl)cc2)c(=O)c2cc(F)c(N3CCOCC3)cc21	-3%	·	·	·
CC(=O)Nc1cccc(S(C)(=O)=O)c1	20µM*	0%	-8%	-7%
Cc1cccc(OCC(=O)N2CCC(c3ccccc3)C2)c1 (stereo not drawn)	·	0%	-8%	7.9µM*
Cc1cc(C)n(-c2ccc(C(=O)Nc3nnc(C)s3)cc2)n1	3%	6%	8%	19%
COCCN1CCN(C(=O)c2cc(COc3cc(C)ccc3C)on2)CC1	6%	0%	-25%	?
COc1cccc(CNC(=O)CSc2ccc(-c3sc(-c4ccccc4)nc3C)nn2)c1	-1%	·	·	·
Cc1cc(Cl)ccc1OCC(=O)N1CCCCC1	-3%	0%	-1%	11µM*
COc1ccc(CNC(=O)CCCN2C(=O)CSc3c2c(C)nn3-c2ccccc2)cc1	-1%	·	·	1%
Nc1ccccc1C#Cc1ccc2[nH]ccc2c1	12%	·	·	10µM*
CCOC(=O)c1c(C)oc2nc(C)nc(NCc3ccccc3OC)c12	-1%	·	·	·
COc1cc(NC(=O)CSc2nc3nc(C)c(Cc4ccc(C)cc4)c(C)n3n2)cc(OC)c1	3%	·	·	·
COCCNC(=O)CSc1ccc(C)cc1	-12%	0%	-1%	2%
O=C(CCCOc1ccc(Cl)cc1)N1CCCCC1	·	-1%	8%	13µM*
CCc1c(C)nc2cc(-c3ccc(OC)cc3)[nH]n2c1=O	-4%	0%	-1%	8.9µM*
COc1ccc2nc(N3CCC(O)CC3)c(C#N)cc2c1	3%	-1%	3%	59%
Cc1cccc(N(CC(=O)Nc2ccc(Br)cc2)S(C)(=O)=O)c1C	-1%	·	-1%	·
CC(O)(c1ccccc1)c1nc(-c2cccc(C(=O)O)c2)cs1 (stereo not drawn)	·	·	·	10µM*
O/N=C(/CCc1ccccc1)c1ccc2c(c1)OCCO2	-4%	0%	28%	2.8µM*
CC(=O)c1ccc(NC(=O)Cn2nc(C(F)(F)F)c3c2CCCC3)cc1	5%	·	·	11%
SMILES	ERG-DNA inh	B2AR arrestin	Mito fusion act	BRCA1 expr up
COc1ccc2cc(C[C@@H]3CC[C@@H](CO)O3)ccc2c1	8%	-1%	·	2.8µM*
Cc1ccccc1CNC(=O)c1cnc2sc(N3CCOCC3)nn2c1=O	10%	·	·	·
O=C(Nc1ccc2c(c1)OCO2)N1CCN(c2ccccc2Cl)CC1	2%	0%	7%	10µM*
O=C(Cc1ccccc1)Nc1cccc(-c2nnc(-c3ccco3)o2)c1	7%	-1%	2%	16%
COc1ccccc1CC(=O)O/N=C(\N)c1ccccn1	-8%	0%	5%	?
Cc1ccc2c(COC(=O)c3n[nH]c4ccccc34)cc(=O)oc2c1	-6%	0%	14%	3.2µM*
O=C(/C=C\c1ccc2c(c1)OCO2)NC1CC(=O)N(c2cccc(F)c2)C1 (stereo not drawn)	5%	·	·	·
COc1c(C)cccc1C(=O)Nc1ccc(-c2nc3ccccc3s2)c(Cl)c1	-2%	·	·	·
Cn1c(C(=O)NCC2CCCO2)cc2oc3ccccc3c21 (stereo not drawn)	-7%	-1%	-7%	3.5µM*
NC(=O)c1sc2nc3c(cc2c1N)CCC3	-1%	0%	5%	8.9µM*
Cc1cccc(-n2c(C)cc(/C=N\NC(=O)c3ccco3)c2C)c1	-10%	0%	3%	8.9µM*
CCc1ccc(-c2cc(C)no2)cc1S(=O)(=O)NCc1ccc(OC)cc1	2%	·	·	·
CCc1ccc(CNC(=O)c2c(C)oc3ncn(CC(C)C)c(=O)c23)cc1	0%	·	·	0%
Cc1ccc(Nc2cc(C)c3c(O)cccc3n2)cc1C	-3%	0%	4%	5.6µM*
CSc1ccc(CCNc2ncnc3onc(-c4ccc(Cl)cc4)c23)cc1	8%	·	·	·
O=C(Oc1oc(-c2ccco2)nc1C=Nc1ccccc1)c1ccoc1	·	0%	0%	27%
CC(O)(c1cccc(F)c1)c1nc(-c2cccc(C(=O)O)c2)cs1 (stereo not drawn)	·	·	·	100%
COc1ccc2oc(C)c(C(=O)c3ccc([N+](=O)[O-])cc3)c2c1	·	-2%	28%	20%
COc1ccc(CNC(=O)C2CCN(c3nnc(-n4cccc4CNc4ccc(C)cc4)s3)CC2)c(OC)c1	1%	·	·	·
Cc1nn(-c2ccccc2)c2nc(C3CC3)cc(C(=O)Nc3ccccc3F)c12	3%	·	·	·
COCCn1c(COc2ccc(C)cc2)nc2ccccc21	-4%	0%	-7%	11µM*
CCC(=O)Nc1ccc(NC(=O)c2ccco2)cc1	11%	0%	-1%	2.5µM*
CCOC(=O)c1ccc(NC(=O)C2Cc3ccccc3C(=O)O2)cc1 (stereo not drawn)	0%	·	·	·
O=C(NC1=NCCS1)c1ccc(C(F)(F)F)cc1	-1%	0%	11%	4µM*
Cc1nn(-c2ccc(Cl)nn2)c(=O)c2ccccc12	-4%	0%	-7%	11µM*
SMILES	ERG-DNA inh	B2AR arrestin	Mito fusion act	BRCA1 expr up
Cc1nnc(NC(=O)C2CCCC2)s1	-6%	0%	5%	-4%
CC(=O)CSc1nc2ccccc2o1	11%	0%	2%	83%
NCC1OC(O[C@H]2[C@H](O)[C@@H](OC3C(O)C(N)CC(N)C3OC3OC(CO)C(O)C(O)C3N)O[C@@H]2CO)C(N)C(O)C1O (stereo partly drawn)	·	·	-6%	·
COc1ccc(NC(=O)/C=C/c2cccc(F)c2)cn1	10%	0%	0%	7.1µM*
Cc1ccccc1-c1cnc(C(O)c2ccccc2)[nH]1 (stereo not drawn)	·	·	·	4.5µM*
O=C(CSc1nc2ccccc2c(=O)n1-c1ccc(F)cc1)Nc1cc(S(=O)(=O)N2CCOCC2)ccc1Cl	1%	16µM*	0%	-31%
CCOc1ccc(NC(=O)C2CC3CCC2C3)cc1 (stereo not drawn)	-3%	·	·	?
O=C(CCc1nc2cccnc2n1Cc1cccs1)Nc1cccc(C(F)(F)F)c1	-2%	·	·	·
COc1ccc(-c2cc(C(=O)Nc3cccc(C(C)=O)c3)no2)cc1	0%	-1%	1%	24%
Cc1ccc(NC(=O)c2ccoc2C)cc1C	-1%	0%	?	6.3µM*
O=C(CSc1ncccn1)Nc1ccc2c(c1)OCO2	3%	-1%	·	50%
Cc1ccc(S(=O)(=O)c2cn(Cc3ccccc3)c3cc(N4CCOCC4)c(F)cc3c2=O)cc1	1%	·	·	·
O=C(Nc1ccc(NC(=O)c2ccco2)cc1)c1cnccn1	-2%	0%	1%	13µM*
CCOC(=O)CSc1c(-c2ccc(Cl)cc2)[nH]c2ccccc12	-2%	-1%	?	?
O=c1c2ccccc2nc(-c2ccco2)n1Cc1ccccc1	1%	·	14%	7.9µM*
